Unmarked numbers belong to inactive results. Activity calls are given as the source filed them. No rule for the calls is given here. Where only a bound is given, the exact number is not on record here.

This experiment can be described thus: C difficile toxins, biochemical counterscreen, UDPG substrate absence, confirmatory dose response (AID 720650). The settings on record: series mostly up to 19.5 µM; activity change, negative = inhibition: at the top concentration. Background: The purpose of a counterscreen is to sort out artefacts and off-target activity.
Turning to `NC(=O)Nc1ccc(Nc2ccccc2)cc1`, the AC50 was more than 39 µM.
As to `CCOC(CCNC(=O)c1cn(CCOC)c(=O)c2c1c1ccccc1n2C)OCC`, the “activity change, negative = inhibition” value was 5.74%.
Still for that read-out and setting: next, `COc1cc(/C=C/C(=O)OCC(=O)NC(=O)NC(C)(C)C)ccc1O`: 6.81%; `Cc1ccc(S(=O)(=O)Oc2ccccc2/C=C2\SC(=O)NC2=O)cc1`: -9.78%.
In the case of `Cc1cccc(N/N=C/c2ccncc2)c1`, the half-maximal activity concentration (AC50) is 1.1 µM (active).
Take `C=C1CCN(Cc2ccccc2)S(=O)(=O)c2ccccc21`: the “activity change, negative = inhibition” value is -1.24%.
`COc1cc(/C=N/n2c(-c3ccccc3)n[nH]c2=S)ccc1O`: the “activity change, negative = inhibition” value is 7.21%.
The same measure, in the same setting: the same measure for `Nc1ccccc1-c1nc2ccncc2[nH]1`: 8.76%; for `CN(C)c1ccc(/C=C/c2cccc[n+]2[O-])cc1`: -21.1%.
Take `CN(C)CCNC(=O)c1cc2c(s1)-c1ccc(Cl)cc1SC2`: the AC50 is more than 39 µM.
As to `Cc1cccc(/C=C/c2onc(C)c2S(=O)(=O)N2CCC(C(=O)NC(C)(C)C)CC2)c1`, the “activity change, negative = inhibition” value was -5.61%.
Consider `C/C(=N\NC(N)=S)c1ccc2c(c1)OCCO2`, for which the “activity change, negative = inhibition” value was -8.65%.
Same read-out and setting: the same measure for `Clc1ccc(/C=C/c2ncc[nH]2)c(Cl)c1`: -10.7%; for `O=C(CSc1nnc(-c2ccncc2)o1)N1CCCCCC1`: -6.56%.
As for `O=C(Cc1ccccc1)NNC(=S)NC(=O)c1cccnc1`, the AC50 is more than 39 µM.
As for `O=C(Nc1ccccc1F)N1C[C@@H]2N[C@H](C1)C2c1ccc(-c2cccc(F)c2)cc1` (some centres not stated), the “activity change, negative = inhibition” value is 11.1%.
Turning to `Cc1cc(C=C2C(=O)c3ccccc3C2=O)c(C)n1-c1ccc(C(=O)O)cc1`, the concentration at half-maximal activity (AC50) was 12 µM (active).
For the molecule `CC(C(=O)OCC(=O)c1c(N)n(C)c(=O)n(C)c1=O)N1C(=O)c2ccccc2C1=O` (configuration not stated), the “activity change, negative = inhibition” value was -5.17%.
On to `Cc1ccc(NC(=O)OC(C)N2CCCCC2)cc1NC(=O)OC(C)N1CCCCC1` (configuration not stated), for which the “activity change, negative = inhibition” value is 9.91%.
Turning to `COc1cc(/C=C(\C#N)C(=O)Nc2ccc3c(c2)OCCO3)ccc1O`, the AC50 is more than 39 µM.
Turning to `COc1cc(O)ccc1C(=O)CCc1ccc(O)cc1`, the AC50 is 10.7 µM (active).
Consider `Cc1cc2c(cc1S(=O)(=O)N(C)c1ccccc1)NC(=O)CO2`, for which the “activity change, negative = inhibition” value was -3.43%.

A word on the AC50: it is the concentration at which the activity in the assay is half-maximal.

(Values after PubChem BioAssay AID720650 (Broad Institute, 2013).)
